The results in this text go back to PubChem BioAssay AID1347076 (National Center for Advancing Translational Sciences (NCATS), 2019).

Structures are written as SMILES. The whole screen tested about 400,000 compounds, of which about 13,000 (3.2%) were called active. About 18% were inconclusive and are not listed. Calls come from the whole dose curve; as a rule, active = well fitted cell-killing curve with a large enough effect; inconclusive = small, poorly fitted or top-dose-only effect, or effect the other way; inactive = flat fitted curve, though single readings scatter. Shown is part of a subset that was picked to be rich in actives. A call without a number means that no potency is given here.
Potency is the fitted concentration of half-maximal effect.

The experiment in a line: qHTS assay for MDR1-selective chemotherapeutics: Primary screen using the drug-selected MDR subline cells KB-V1. Note: nearly all actives have a fitted effect of over 60% in size. As to conditions: KB-V1 MDR cells viability, CellTiter-Glo, 72 h; series mostly up to 46.1 µM. The gist of the method:
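Compound-treated KB-V1 multidrug-resistant cells, 72 h, 37 degrees C; viability by CellTiter-Glo. Fitted qHTS curves give the values.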
Take `O=c1c2ccccc2nc(CBr)n1-c1ccc(Cl)cc1`: the Potency entry was “inactive”.

Regarding `O=P(OC1=CCCCC1)(c1ccccc1)c1ccccc1`, the Potency result was “inactive”.

Regarding `O=C(CCN1CCCCC1)NCC(=O)Nc1ccc(Br)cc1C(=O)c1ccccc1`, the Potency is 18.4 µM (active).

Take `C[C@]12CCC3C(CC[C@H]4[C@H](O)[C@H](O)CC[C@]34C)C1CCC2=O` (some centres not stated): the Potency entry was “inactive”.

For the compound `CCOC(=O)c1c(-c2ccccc2)oc2ccc(OC(=O)N(C)C)cc12`, the Potency was 16.4 µM (active).

Consider `Cn1c(O)c(C(=Nc2ccc(F)cc2)c2ccccc2)c(=O)n(C)c1=O`, for which the Potency result was “inactive”.

For `CCc1ccc(OCC(=O)N2CCN(CC(=O)Nc3ccccc3Cl)CC2)cc1`, the Potency result was “inactive”.

Consider `CCCOC(=O)C1C2c3ccccc3C(c3ccccc32)C1C(=O)O` (configuration not stated), for which the Potency entry is “inactive”.

Turning to `C[C@]12CC[C@H](O)C[C@H]1CC[C@@H]1C2CC[C@]2(C)[C@@H](C3=CC(=O)OC3)[C@@H](O)C[C@]12O` (some centres not stated), the Potency was 6.51 µM (active).

On to `CC1C2Cn3c(nc4ccccc43)C1N(C)O2` (configuration not stated), for which the Potency result was “inactive”.

As to `c1cc2c(cc1C1OCC3C(c4ccc5c(c4)OCO5)OCC13)OCO2` (configuration not stated), the Potency result is “inactive”.

In the case of `CC(=O)Nc1ccccc1C(=O)OCC(=O)c1cccc2ccccc12`, the Potency entry was “inactive”.

`C[C@H]1CN([C@@H](C)CO)C(=O)CCCn2nncc2CO[C@H]1CN(C)C(=O)Oc1ccccc1`: the Potency result was “inactive”.

On to `COC1=C[C@@H]2[C@@H]3Cc4ccc(OC)c(O)c4[C@]2(CCN3C)CC1=O`, for which the Potency entry was “inactive”.

`CC(CC(C#N)(c1ccccc1)c1ccccc1)N1CCCCC1` (configuration not stated): the Potency entry was “inactive”.

In the case of `CN(C)C(=O)Oc1ccc2c(c1)O/C(=C\c1ccccc1)C2=O`, the Potency result was “inactive”.

Regarding `O=C(c1cc2nc(-c3ccccc3)cc(-c3ccccc3)n2n1)N1CCC2(CC1)OCCO2`, the Potency is 25.9 µM (active).

For the compound `Oc1ccc2c3c1OC1[C@H](O)CC[C@@]4(O)[C@@H](C2)N(CC2CC2)CC[C@]314` (some centres not stated), the Potency result was “inactive”.

`O=C1NCN(c2ccccc2)C12CCN(C(c1cccs1)c1nnnn1C1CCCCC1)CC2` (configuration not stated): the Potency entry is “inactive”.

As to `c1ccc2c(c1)[I+]c1ccccc1-2`, the Potency was 16.4 µM (active).

For the compound `O=c1c2ccccc2[nH]c(=S)n1-c1cccc(Cl)c1`, the Potency result was “inactive”.

With `CC(=O)C1(O)CCC2C3CCC4=C(Cl)C(=O)CCC4(C)C3CCC21C` (configuration not stated), the Potency result is “inactive”.

`COC(=O)CN(CCCl)P1(=O)OCCCN1CCCl` (configuration not stated): the Potency result was “inactive”.

Regarding `c1cc2c(c(NC3=NCCCS3)c1)CCCC2`, the Potency entry is “inactive”.

Take `C[N+]12CN3CN(CN(C3)C1)C2`: the Potency entry was “inactive”.

Turning to `CN(C)CCCN=Cc1c(O)n(Cc2ccco2)c(=O)[nH]c1=O`, the Potency result was “inactive”.

Regarding `CC(C)(C)c1ccc(OC(=O)N2CCCCC2)cc1`, the Potency entry is “inactive”.

Consider `COC(=O)C1=C(c2ccc(-c3ccccc3)c(F)c2)C[C@@H]2CC[C@H]1N2C(=O)NCc1ccc(F)cc1`, for which the Potency was 20.6 µM (active).

Turning to `O=C(NCC1=C(c2ccc3ccccc3c2)C[C@@H]2CC[C@H]1N2Cc1ccco1)c1cccs1`, the Potency entry was “inactive”.

Take `CC(=NCC1CCCO1)c1c(O)n(-c2ccccc2)c(=O)[nH]c1=O` (configuration not stated): the Potency entry was “inactive”.

In the case of `CCN1C(=O)NC(=O)C2(CCCC2)C1=O`, the Potency result was “inactive”.

Regarding `CC(C)(C)c1ccc(CN2C(=O)CN=C(c3ccccc3)c3ccccc32)cc1`, the Potency was 16.4 µM (active).

With `c1ccc(N2Cc3ccccc3-n3nncc3C2)nc1`, the Potency result was “inactive”.

Turning to `CC12CCC(O)CC1CCC1C2CCC2(C)C(C(=O)CC(O)C(F)(F)F)CCC12` (configuration not stated), the Potency was 23.1 µM (active).

Turning to `CC(C)Nc1nc(Cl)nc(NC(C)C)n1`, the Potency result was “inactive”.

As for `O=C(CCC(=O)N1C[C@H]2C[C@@H](C1)c1cccc(=O)n1C2)NCc1ccccc1C(F)(F)F`, the Potency entry is “inactive”.

As to `COc1ccc(NC(=O)N2Cc3ccccc3-n3nncc3C2)cc1`, the Potency result was “inactive”.

As to `N#Cc1c(Cl)c(Cl)c(Cl)c(C#N)c1Cl`, the Potency result is “inactive”.

In the case of `Cc1ncoc1C(=O)NCC1=C(c2cccc3ccccc23)C[C@@H]2CC[C@H]1N2Cc1ccco1`, the Potency result is “inactive”.

Take `OCC#CC[N+]1(CC#Cc2ccccc2)CCCC1`: the Potency result was “inactive”.

On to `N[C@@H](Cc1c[nH]c2ccccc12)c1nnc(SCc2c(F)cccc2Cl)o1`, for which the Potency was 18.4 µM (active).

For the compound `COc1ccc(C2C=C(C)Oc3c2c(=O)oc2ccccc32)cc1OC` (configuration not stated), the Potency result is “inactive”.
